Bioassay records: PubChem BioAssay, National Center for Advancing Translational Sciences (NCATS)
Most compounds without a hit are left out; they make up all but 7.3% or so of the library.
AmpC inh no detg – qHTS Inhibitors of AmpC Beta-Lactamase (assay without detergent). P00811. Potency, µM (series often up to 57.1 µM), inactives show at the top dose activity change, negative = inhibition, most hits filed as inhibitors. AID 485341, 2010. AmpC nitrocefin hydrolysis, absorbance 480 nm, 0.0001% Triton. actives 0.52% (n = 330,000);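 further: potency means the concentration at half of the fitted maximal effect; plate controls were no compound for no effect and no enzyme for full effect; nearly all actives have a fitted effect of over 20% in size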
Target sequence (P00811 whole entry, looked up): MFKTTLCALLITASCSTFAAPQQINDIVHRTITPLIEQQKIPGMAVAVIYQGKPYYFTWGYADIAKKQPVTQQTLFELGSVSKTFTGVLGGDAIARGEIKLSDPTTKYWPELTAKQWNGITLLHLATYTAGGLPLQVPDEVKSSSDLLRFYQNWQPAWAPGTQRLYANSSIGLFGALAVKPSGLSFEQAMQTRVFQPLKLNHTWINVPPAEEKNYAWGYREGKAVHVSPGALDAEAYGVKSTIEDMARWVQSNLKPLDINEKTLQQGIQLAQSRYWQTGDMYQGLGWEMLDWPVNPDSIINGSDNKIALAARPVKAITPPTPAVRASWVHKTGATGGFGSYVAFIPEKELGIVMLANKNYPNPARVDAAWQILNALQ
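20 mM phosphate pH 7.0 + 0.01% (detergent screen) or 0.0001% Triton X-100; 5.3 nM AmpC reagent; cpd preinc 15 min RT; nitrocefin (800 uM stock) to start; A480 q20 s × 4 min; Activity was normalised to no-enzyme and no-compound control wells.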
HCV inhibitor – qHTS Assay for Inhibitors of Hepatitis C Virus (HCV); Huh7.5.1 HCVcc-Cre infection, luciferase reporter, 44 h; Potency, µM (top dose mostly 41.8 µM), without a hit: at the highest dose activity change, negative = inhibition, hits mostly inhibitors; actives 3.4% (n = 340,000); AID 651820, 2012; further: potency means the concentration at half of the fitted maximal effect
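Infectious HCVcc-Cre (~0.5 moi) was added to cells just after compound, with cells seeded 4 h earlier at 1,000 per well. Luciferase activity after 44 h culture reported infection; substrate was incubated 15 min at room temperature before reading.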
AmpC inh detg – qHTS Inhibitors of AmpC Beta-Lactamase (assay with detergent) | actives 0.041% (n = 370,000) | AmpC hydrolysis of nitrocefin, absorbance 480 nm, 0.01% Triton | Potency, µM (titrated, usually from 114 µM), without a hit: top-dose activity change, negative = inhibition, hits mostly inhibitors;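 further: potency means the concentration at half of the fitted maximal effect; 0% = no-compound wells and -100% = no-enzyme wells; nearly all actives have a fitted effect of over 25% in size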
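AmpC (5.3 nM in the dispensed reagent) in 20 mM phosphate pH 7.0 with 0.01% (detergent screen) or 0.0001% Triton X-100 was preincubated with compounds for 15 min at room temperature. Nitrocefin was then added from an 800 uM solution, and hydrolysis was followed at 480 nm.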
FMDV antiviral – High Throughput Screening for Foot and Mouth Disease Virus Antivirals. AID 1159524, 2015. FMDV antiviral cell-based qHTS. actives 1.2% (n = 410,000). Potency, µM (top dose mostly 57.9 µM), inactives show top-dose activity change, negative = inhibition, hits mostly inhibitors; calls by dose curve; tested in HEK293T cells; further: read-out not given here; potency means the concentration at half of the fitted maximal effect; nearly all actives have a fitted effect of over 45% in size
HCMV antiviral – qHTS Assay for inhibitors of the human cytomegalovirus (HCMV); HFF cells, HCMV-luciferase reporter, 72 h; active compounds read low; activity change, negative = inhibition, % at 57.5 µM; actives 4.5% (n = 410,000); AID 1259415, 2018; in the data active means activity change below about -60%; inconclusive means no clear call, values can overlap the other calls; inactive means above about -39%
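Steps: HFFs plated, 16 h 37C; compounds added; HCMV-luciferase added to MOI 1 PFU/cell; 72 h 37C; OneGlo reagent, 5 min room temperature; luminescence read, normalized to controls.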
* hit, by the source's call; u = inconclusive; x = no result shown; [ ] = remark or other dose. Unless noted, the call rests on the fitted dose curve; in most records, active means well fitted curve in the direction sought with a large enough effect; inconclusive means small, poorly fitted or top-dose-only effect, or another doubt; inactive means no such curve, though single readings can be large; an effect the other way counts as inactive or inconclusive. Unless noted, on the % scale 0 is the no-effect control and ±100 the full control effect.

SMILES | AmpC inh no detg | HCV inhibitor | AmpC inh detg | FMDV antiviral | HCMV antiviral
O=C(c1ccc2c(c1)OCO2)C1CCCN(C2CCN(CCc3ccccc3)CC2)C1 (stereo not given) | 47% | 3.5µM* | 1% | -8% | -14
O=C(Nc1c(Cl)cccc1Cl)Oc1cccc2cccnc12 | x | x | x | -9% | -98*
COc1ccc(-c2nc(CSCC(=O)N3CCN(c4ccccc4F)CC3)c(C)o2)cc1 | x | x | u | 32µM* | u
COc1ccc(NC(=O)c2cccc(N3C(=O)c4cccc([N+](=O)[O-])c4C3=O)c2)cc1 | -29% | 9% | -7% | -5% | 12
O=C(CCN1C(=O)C2CC=CCC2C1=O)OCC(=O)c1ccc(F)cc1 (stereo not given) | -23% | 4% | x | -2% | -76*
Cc1ccc(-n2nc(C(=O)Nc3ccc(F)cc3Cl)c(=O)n(C)c2=O)cc1 | x | x | 22% | -17% | 11
O=C(/C=C\Nc1ccc2c(c1)OCO2)c1ccc(Cl)s1 | -6%[11.4 µM] | 2% | -14% | u | 70
S=C(NCC1CCCO1)N1CCN(c2cccc(Cl)c2)CC1 (stereo not given) | 2% | u | 0% | 1% | -39
CCOC(=O)c1cccc(NS(=O)(=O)c2ccc(-c3coc(C)n3)cc2)c1 | x | x | 3% | 28% | 19
NC(=S)NN=C1c2cc(OCCN3CCOCC3)ccc2-c2ccc(OCCN3CCOCC3)cc21 | 199% | 4µM* | -11% | 18µM* | x
CC(=O)c1ccc(OC(C)C(=O)OCC(=O)NCCc2ccccc2)cc1 (stereo not given) | -6% | 30% | -6% | -14% | 4
CC1(C)CC(N2CCCC2)=CC(=[N+]2CCCCCC2)C1 | 10% | u | 1% | u | -98*
COc1ccc(-n2nc(C(F)(F)F)cc2-c2ccc(Cl)cc2)cc1 | x | x | x | -15% | x
C/C(N)=C(/C#N)C(=O)CSc1nc2ccccc2c(=O)n1Cc1ccc(C)cc1 | u | -8% | -11% | -25% | u
C[C@]12CCC(=O)C[C@@H]1CC[C@@H]1[C@@H]2CC[C@@]2(C)[C@H]1CC[C@]2(C)O | -9% | x | -4% | x | x
COc1cccc(C(O)c2nc(-c3ccncc3)cs2)c1 (stereo not given) | x | x | x | u | -76*
Cn1c(=O)c2c(nc(SCC(=O)Nc3ccccc3F)n2Cc2ccccc2F)n(C)c1=O | x | x | 0% | 0% | 11
O=C(NC1CCCCC1)N1CCN(c2nc(-c3ccccc3)cs2)CC1 | -8% | 10µM* | -1% | u | u
O=C(/C=C/c1cccc([N+](=O)[O-])c1)OCC1CCCO1 (stereo not given) | -3% | 2% | u | 0% | 10
Cc1ccc(N/N=C(\C#N)C(N)=S)c(C)c1 | 3.5µM* | -15% | 1% | -13% | -2
O=C(NC1CCCCC1)c1cccc2c1C(=O)c1ccc(N3CCC(Cc4ccccc4)CC3)cc1S2(=O)=O | -40% | -18% | x | -22% | -9
CC(=O)Nc1ccc(NC(=O)C(C)OC(=O)C2(c3ccc(F)cc3)CCCC2)cc1 (stereo not given) | 74% | u | 5% | 25µM* | -29
Cc1ccc(NC(=O)c2ccc(OC(F)F)cc2)cc1S(=O)(=O)N(C)C | -47% | 7.9µM* | u | u | -95*
COc1cc(CNc2ccc3[nH]c(=O)[nH]c3c2)cc(Br)c1OCC(=O)NC(C)(C)C | 52% | u | u | u | -71*
CCOc1ccc(C(=O)NNC(=O)CN2C(=O)C3CC=CCC3C2=O)cc1OC (stereo not given) | -20% | 3% | x | -7% | 0
SMILES | AmpC inh no detg | HCV inhibitor | AmpC inh detg | FMDV antiviral | HCMV antiviral
CSc1ccc(/C=C/c2nc3ccccc3n2S(=O)(=O)c2ccc(F)c(C)c2)cc1 | x | x | -4% | -77% | -36
CCN(CC)CC(O)Cn1c(C)c(-c2ccccc2)c2cc([N+](=O)[O-])ccc21 (stereo not given) | 39% | 14µM* | -11% | -12% | -68*
Cc1cc(-c2ccnc(-n3ncc(C(=O)NCC4CCCN(C)C4)c3C3CC3)n2)c(C)s1 (stereo not given) | x | x | x | -3% | x
CCc1nc(SCC#N)c(C#N)cc1C | 2% | x | -6% | x | x
COc1ccc(S(=O)(=O)Nc2ccc(F)cc2)cc1N(C)S(=O)(=O)c1ccc(Cl)cc1 | -8% | u | 0% | x | -72*
COc1ccc(NC(=O)Cn2c(=O)n(Cc3nc(-c4ccccc4)no3)c(=O)c3cc4c(cc32)OCO4)c(OC)c1 | x | x | 23% | -10% | 9
Cc1cc(-n2c(SCC(=O)Nc3ccc(Br)cc3)nc3n[nH]c(C)c3c2=N)ccc1Cl | u | -16% | 7% | -23% | -75*
CN1CCCC1CCNS(=O)(=O)c1ccc(Br)cc1 (stereo not given) | -19% | 10µM* | 1% | -18% | -16
COc1ccc(-c2nc(NC(=O)c3c(C)noc3C)sc2C)cc1 | -4% | u | u | u | -61*
Cc1ccc(CN2CCC(=O)N(Cc3ccccn3)CC2)c(C)c1 | x | x | x | -12% | x
COC(=O)c1cc(=O)n(Cc2ccc3c(c2)OCO3)c(=Nc2ccccc2)s1 | -13% | -4% | -9% | 35µM* | 8
COc1cc(C(=O)NN=C2c3ccccc3-c3ccccc32)cc(OC)c1OC | x | x | x | x | -88*
Cc1cccc(NC(=O)Nc2cnccn2)c1 | -14% | -11% | 5% | 19% | -24
COC(=O)c1sc(NC(=O)c2ccc(Cn3cc(Cl)cn3)o2)c(C#N)c1C | -27% | -3% | -8% | u | -106*
Cc1cc(NS(=O)(=O)c2ccc(NC(=O)COc3ccc(Cl)cc3)cc2)nc(C)n1 | x | x | -7% | 41% | -4
CCN(CC)c1ccc(/C=C/c2cc(-c3ccccc3)c3ccccc3n2)cc1 | -25% | 14µM* | 0% | -35% | -38
Cc1nc(-c2ccc(NC(=O)C3CC3)cc2)cs1 | -13% | 2% | -9% | 46% | -4
COC(=O)c1c(-c2ccsc2)sc2ccc(-c3cc(OC)c(OC)c(OC)c3)cc12 | 41% | u | x | u | -18
CCOC(=O)c1cnc(SCC(=O)NCc2cccs2)nc1N | -12% | -5% | 8% | x | -38
c1ccc(-c2ccc(-c3ccncn3)cc2)cc1 | x | 2% | x | 8% | 104
CC(C)(C)n1nc2c(c1NC(=O)c1ccc(C(F)(F)F)cc1)CS(=O)(=O)C2 | 9% | 16% | 2% | -24% | -16
CN(C)S(=O)(=O)Oc1cccc(C(=O)Nc2cccc(Cl)c2)c1 | 35% | 8.9µM* | -3% | -25% | -29
CN1CCCC(CNC(=O)c2cnn(-c3ncc4c(n3)-c3ccccc3CC4)c2C2CC2)C1 (stereo not given) | x | x | x | -10% | x
